PubChem BioAssay AID1159580 (chemical genetic matrix, 2015)
Hit rate of the full screen: of about 5,500 compounds, about 2,000 (36%) were called active. Inconclusive results (about 18%) are left out. Cut-off read from the data, not from the text of the source: active = normalized growth mostly below about 0.91 (no sharp cut-off); inconclusive = no clear call, values can overlap the other calls; inactive = mostly above about 0.92. The list shows a part of the results.

Assay: chemical genetic growth profiling, strain panel (AID 1159580);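 note: tested at 20 µM; growth read once vehicle control cultures reached saturation at 30 °C; 1 = growth at the plate median or of vehicle wells; lower values mean less growth of the strain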
Details: S. cerevisiae deletion strains, growth OD
[1] = locus YAL040C, strain CLN3, active compounds read low
[2] = locus YCL061C, strain MRC1 (second series), active compounds read low
[3] = locus YDR363W, strain ESC2, active compounds read low
[4] = locus YER002W, strain NOP16, active compounds read low
[5] = locus YGR078C, strain PAC10, active compounds read low
[6] = locus YGR229C, strain SMI1, active compounds read low
[7] = locus YNL175C, strain NOP13, active compounds read low
[8] = locus YNL197C, strain WHI3, active compounds read low
[9] = locus YNL224C, strain SQS1, active compounds read low
[10] = locus YNL322C, strain KRE1, active compounds read low
[11] = locus YOR083W, strain WHI5 (second series), active compounds read low
[12] = locus YHR030C, strain SLT2, active compounds read low
[13] = locus YDR150W, strain NUM1, active compounds read low
[14] = locus YJR075W, strain HOC1, active compounds read low
[15] = locus YMR263W, strain SAP30, active compounds read low
[16] = locus YMR307W, strain GAS1, active compounds read low
[17] = locus YPL241C, strain CIN2, active compounds read low

Measured: normalized growth

CC(/C=C/c1cccc(Oc2ccc(F)cc2)c1)N(O)C(N)=O (stereo unspecified)
inactive: [1] 0.991 | [2] 0.994 | [3] 0.987 | [4] 1.01 | [5] 1.01 | [6] 1 | [7] 1 | [8] 0.971 | [9] 0.984 | [10] 1.01 | [11] 0.966

OCCOCCN1CCN(C2=Nc3ccccc3Sc3ccccc32)CC1
inactive: locus YAL021C, strain ccr4, active compounds read low 1.01 | locus YAL026C, strain drs2, active compounds read low 1 | locus YAL030W, strain snc1, active compounds read low 0.992 | locus YBL061C, strain skt5, active compounds read low 1.02 | locus YBR009C, strain hhf1, active compounds read low 1.02 | locus YBR023C, strain chs3, active compounds read low 1.01 | locus YBR171W, strain sec66, active compounds read low 1 | locus YBR231C, strain swc5, active compounds read low 1.01 | locus YBR279W, strain paf1, active compounds read low 1.01 | locus YCL011C, strain gbp2, active compounds read low 0.993 | locus YCL016C, strain dcc1, active compounds read low 0.997 | locus YCL069W, strain vba3, active compounds read low 1.01 | locus YCR088W, strain abp1, active compounds read low 1 | locus YDL005C, strain med2, active compounds read low 1 | locus YDL040C, strain nat1, active compounds read low 1 | locus YDR001C, strain nth1, active compounds read low 1.01 | locus YDR069C, strain doa4, active compounds read low 0.998 | locus YDR137W, strain rgp1, active compounds read low 1 | locus YDR159W, strain sac3, active compounds read low 1 | locus YDR195W, strain ref2 0.977 | locus YDR297W, strain sur2, active compounds read low 0.993 | locus YDR334W, strain swr1, active compounds read low 1.01 | locus YDR335W, strain msn5, active compounds read low 1.01 | locus YDR392W, strain spt3, active compounds read low 1.02 | locus YEL003W, strain gim4, active compounds read low 1 | locus YEL037C, strain rad23, active compounds read low 1.01 | locus YEL061C, strain CIN8 (second series), active compounds read low 1 | locus YER015W, strain faa2, active compounds read low 1.01 | locus YER016W, strain bim1, active compounds read low 1.01 | locus YER111C, strain swi4, active compounds read low 1.01 | locus YER155C, strain BEM2 (second series), active compounds read low 0.993 | locus YFR010W, strain ubp6, active compounds read low 1.01 | locus YGL167C, strain pmr1, active compounds read low 1 | locus YGL173C, strain kem1, active compounds read low 1 | locus YGL227W, strain vid30, active compounds read low 0.989 | locus YGL240W, strain doc1, active compounds read low 0.992 | locus YGL253W, strain hxk2, active compounds read low 1.02 | locus YHR013C, strain ard1, active compounds read low 0.982 | locus YHR027C, strain rpn1, active compounds read low 1 | [12] 0.991 | locus YHR079C, strain IRE1, active compounds read low 0.994 | locus YHR142W, strain chs7, active compounds read low 1.02 | locus YJL092W, strain hpr5, active compounds read low 1.02 | locus YJL095W, strain BCK1 (second series), active compounds read low 1 | locus YJL095W, strain BCK1, active compounds read low 0.999 | locus YJL115W, strain asf1, active compounds read low 1 | locus YJL129C, strain trk1, active compounds read low 1.02 | locus YJL154C, strain vps35, active compounds read low 1.03 | locus YJL164C, strain tpk1, active compounds read low 1.01 | locus YJL166W, strain qcr8, active compounds read low 1.01 | locus YJL187C, strain SWE1, active compounds read low 1.01 | locus YJR066W, strain TOR1, active compounds read low 0.978 | locus YKL160W, strain elf1, active compounds read low 1 | locus YKR026C, strain gcn3, active compounds read low 1.02 | locus YKR091W, strain srl3, active compounds read low 1.01 | locus YLL001W, strain dnm1, active compounds read low 0.996 | locus YLL026W, active compounds read low 1 | locus YLL041C, strain sdh2, active compounds read low 1.02 | locus YLR027C, strain aat2, active compounds read low 1.01 | locus YLR113W, strain HOG1, active compounds read low 1 | locus YLR221C, strain rsa3, active compounds read low 1 | locus YLR258W, strain gsy2, active compounds read low 1.01 | locus YLR262C, strain YPT6 (second series), active compounds read low 1.03 | locus YLR320W, strain mms22, active compounds read low 0.981 | locus YLR342W, strain FKS1, active compounds read low 1 | locus YLR357W, strain rsc2, active compounds read low 1.01 | locus YLR370C, strain arc18, active compounds read low 1.01 | locus YLR384C, strain iki3, active compounds read low 1.01 | locus YML120C, strain ndi1, active compounds read low 1.01 | locus YMR058W, strain fet3, active compounds read low 1.01 | locus YMR125W, strain sto1, active compounds read low 1.01 | locus YMR129W, active compounds read low 1.01 | locus YMR205C, strain PFK2, active compounds read low 0.994 | locus YMR231W, strain pep5, active compounds read low 1 | locus YNL071W, strain lat1, active compounds read low 1 | locus YNL183C, strain NPR1, active compounds read low 0.975 | locus YNL209W, strain ssb2, active compounds read low 1.01 | locus YNL248C, strain rpa49, active compounds read low 0.977 | locus YNL322C, strain KRE1 (second series), active compounds read low 1 | locus YNR049C, strain mso1, active compounds read low 1.01 | locus YOR001W, strain rrp6, active compounds read low 0.995 | locus YOR070C, strain gyp1, active compounds read low 0.995 | locus YOR080W, strain dia2, active compounds read low 1 | locus YOR083W, strain WHI5, active compounds read low 0.991 | locus YOR106W, strain vam3, active compounds read low 0.997 | locus YOR231W, strain MKK1, active compounds read low 0.981 | locus YOR265W, strain rbl2, active compounds read low 1 | locus YOR270C, strain vph1, active compounds read low 1 | locus YOR290C, strain snf2, active compounds read low 1 | locus YPL051W, strain arl3, active compounds read low 1.02 | locus YPL078C, strain atp4, active compounds read low 1.01 | locus YPL106C, strain sse1, active compounds read low 1.03 | locus YPL240C, strain hsp82, active compounds read low 1 | locus YPL256C, strain CLN2, active compounds read low 0.989

N=C1Sc2ccccc2C2=NCCCN12
inactive: [1] 1.02 | [2] 1.01 | [13] 1.04 | [3] 1.01 | [4] 1.04 | [5] 1.02 | [14] 0.945 | [15] 1.01 | [7] 1.04 | [8] 1.02 | [9] 1.02 | [10] 1.01 | [11] 0.988 | [17] 1.02
active: [16] 0.872

Clc1ccc(C2=CSC3=NCCCN23)cc1
inactive: locus YAL013W, strain DEP1, active compounds read low 0.997 | locus YBR229C, strain ROT2, active compounds read low 1.02 | locus YDL101C, strain DUN1, active compounds read low 0.993 | [13] 0.959 | locus YEL061C, strain CIN8, active compounds read low 1 | [5] 0.992 | [6] 1.01 | [12] 0.986 | locus YHR087W, strain rtc3, active compounds read low 0.994 | locus YJR043C, strain POL32, active compounds read low 0.999 | [14] 0.989 | locus YLR039C, strain RIC1, active compounds read low 0.989 | locus YLR058C, strain SHM2 (second series), active compounds read low 1.01 | locus YLR085C, strain ARP6, active compounds read low 1.03 | locus YLR262C, strain YPT6, active compounds read low 0.998 | locus YML094W, strain GIM5, active compounds read low 0.993 | locus YMR219W, strain ESC1, active compounds read low 1.01 | [15] 0.986 | [16] 0.982 | locus YNL153C, strain GIM3, active compounds read low 0.995 | locus YNL298W, strain CLA4 (second series), active compounds read low 1.04 | [10] 0.999 | locus YNR030W, strain Alg12, active compounds read low 1.01 | locus YPL055C, strain LGE1, active compounds read low 1.03 | [17] 1 | locus YPR135W, strain CTF4, active compounds read low 1.02
